Data taken from the supplement of paper PMC6555819.

Tests used:
Test in all cases: PBM binding z-score (relative to random genomic background probes); higher = stronger binding; sequences stand for … in GC…GCGATTGACAGCGTAGAATGAAGG
[1] = system: FXR:RXRa (NR concentration 270 nM, RXRa partner concentration 90 nM)
Summary of the method: (§1)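 Regression normalization was applied to scanned fluorescence from custom Agilent 4×180K protein-binding microarrays. Before scanning, arrays were incubated 1 h with ligand-free nuclear receptor dimers, and binding was detected with antibodies against each partner (one per run). Binding z-scores use the random background probes as reference.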

[2] = system: LXRa:RXRa (NR concentration 270 nM, RXRa partner concentration 90 nM)
Summary of the method: as §1

[3] = system: LXRa homodimer (NR concentration 270 nM)
Summary of the method: as §1

[4] = system: LXRb:RXRa (NR concentration 270 nM, RXRa partner concentration 90 nM)
Summary of the method: as §1

[5] = system: LXRb homodimer (NR concentration 270 nM)
Summary of the method: as §1

[6] = system: PPARa:RXRa (NR concentration 270 nM, RXRa partner concentration 90 nM)
Summary of the method: as §1

[7] = system: PPARg:RXRa (NR concentration 180 nM, RXRa partner concentration 90 nM)
Summary of the method: as §1

[8] = system: PPARg:RXRa 270nM:90nM, anti-RXR (NR concentration 270 nM, RXRa partner concentration 90 nM)
Summary of the method: as §1

[9] = system: PPARg:RXRa 30nM:10nM, anti-RXR (NR concentration 30 nM, RXRa partner concentration 10 nM)
Summary of the method: as §1

[10] = system: PPARg:RXRa 90nM:30nM, anti-RXR (NR concentration 90 nM, RXRa partner concentration 30 nM)
Summary of the method: as §1

Row | Sequence | PBM binding z-score [1] | PBM binding z-score [2] | PBM binding z-score [3] | PBM binding z-score [4] | PBM binding z-score [5] | PBM binding z-score [6] | PBM binding z-score [7] | PBM binding z-score [8] | PBM binding z-score [9] | PBM binding z-score [10]
1 | TAGCCTAGGTCATGGGCCACTATACCACGCGAAC | 4.16 | 3.63 | 0.886 | 2.81 | 0.0878 | 4.15 | 4.04 | 4.19 | 1.48 | 3.31
2 | TCTTGTAGATCAGTAGGTTAAGAAAGCTGGCCAA | 0.172 | 0.646 | 0.128 | 0.552 | 0.098 | 1.12 | 0.0222 | 1.98 | 2.94 | 2.31
3 | AGTCCAAGTTCAGGACGAGGTAACGTAAAGCACG | 1.19 | 0.849 | 0.0911 | 0.596 | -0.522 | 1.35 | 0.826 | 0.394 | 0.136 | 0.0902
4 | AATACAGGTTCATCGTAGGCCAGAGTACGCACAG | 3.44 | 4.91 | 1.85 | 2.3 | 0.451 | 3.19 | 1.67 | 1.31 | 0.478 | 0.764
5 | ATCTCTGGGTAAAGTTCAGTGAAAGATCGATAGA | 1.19 | 1.87 | 1.6 | 1.39 | 1.23 | 2.87 | 4.06 | 5.26 | 3.21 | 4.78
6 | CTCGACAGGTCGGTTGAGGTGAGTATACGGATAA | 1.43 | -0.211 | -0.296 | -0.278 | -0.791 | 0.423 | 0.166 | -0.237 | -0.356 | -0.324
7 | GCATATAGGTAATACAAGGTGAATGTCCGATTGT | 1.08 | 1.54 | 0.343 | 0.292 | -0.289 | 1.08 | 1.37 | 1.14 | 0.382 | 0.743
8 | GCTTGTAGACCAAGGTTAAGAAAGACTAAGCTAA | -0.248 | 0.608 | -0.357 | 0.335 | -0.903 | 1.16 | 0.792 | 1.61 | 0.387 | 1.17
9 | CAAGCTAGGTCAAGGTCAAAGTCGGTTTGTGCCA | 6.4 | 5.71 | 4.42 | 4.74 | 1.37 | 5.36 | 5.58 | 5.39 | 2.37 | 4.73
10 | CGTCCAAGGTCAATGCTAGGTCAGTGATAGCATT | 6.64 | 5.38 | 2.71 | 4.07 | 0.685 | 5.03 | 4.12 | 4.4 | 1.74 | 3.05
11 | CAAACTAGGTCAAGGTCAAAGCCGGTTTGTGCCA | 6.25 | 5.33 | 3.23 | 4.36 | 1.05 | 6.15 | 9.26 | 8.02 | 6.18 | 7.95
12 | CCTTACAGGTCACTGACAGGTTATAGCATTTGGA | 6.15 | 4.93 | 2.19 | 3.88 | 0.942 | 5.23 | 4.78 | 4.44 | 2.1 | 3.27
13 | TAGCCTAGGTCATTCAGGGGCCGGTATAGAAAGC | 4.65 | 3.59 | 1.03 | 2.73 | 1.63 | 3.57 | 1.87 | 2.46 | 0.494 | 1.41
14 | ATCTCTAGGTAACCAAGTTCAGTGATTGCCGAAC | 0.358 | 0.717 | 0.794 | 0.577 | 0.713 | 1 | 0.254 | 0.803 | 0.204 | 0.579
15 | CCTGCTAGGTCAATTGTCAGCTAAAGCAGCTCGC | 2.8 | 2 | 0.111 | 1.6 | 0.259 | 2.77 | 1.83 | 2.46 | -0.128 | 1.54
16 | ACAGACAGGTGATGAAGGTAACTTAGGCTATCAT | -0.131 | -0.0415 | -0.322 | 0.0367 | -0.119 | 0.169 | 0.55 | -0.195 | -0.0102 | -0.0594
17 | CATAAAGGGTCAGCTAGGCCAGAGTAGGGACGGC | 5.38 | 3.9 | 0.537 | 2.74 | 0.607 | 4.71 | 4.17 | 3.83 | 1.06 | 2.82
18 | CGAACTAGGTCAAAGACAGTGAATCTCCGCACGC | 3.64 | 2.39 | 0.268 | 1.66 | 0.166 | 4.8 | 7.47 | 6.52 | 4.4 | 6.21
19 | TCTAGTTGGTCAAAGGTAACACACTCGAAATGCG | 1.27 | 1.4 | 0.707 | 1.5 | 0.561 | 4 | 8.12 | 7.77 | 6.85 | 8.85

Row | Sequence | PBM binding z-score [1] | PBM binding z-score [2] | PBM binding z-score [3] | PBM binding z-score [4] | PBM binding z-score [5] | PBM binding z-score [6] | PBM binding z-score [7] | PBM binding z-score [8] | PBM binding z-score [9] | PBM binding z-score [10]
20 | ACTTACGGGTCAACGAGGTTATAACACGCGTATA | 7.16 | 5.41 | 1.28 | 5.13 | 1.29 | 5.9 | 5.93 | 5.54 | 2.6 | 4.07
21 | CGTCCAATGTCAATGCTAGGTCAGTGAAAGCATT | 0.511 | 0.781 | 0.797 | 0.644 | -0.123 | 1.01 | -0.028 | 0.117 | -0.386 | 0.0802
22 | CGTCCAAGGTCAATGCTTGGTCAGTGAAAGCATT | 6.4 | 4.57 | 0.472 | 3.42 | 0.327 | 4.9 | 3.44 | 4 | 0.746 | 2.46
23 | ATCGAAAGGTCGAGGTGAGAATAGAGAAAGGGAA | 4.1 | 3.48 | 0.181 | 2.84 | 0.399 | 4.79 | 3.58 | 3.93 | 1.56 | 2.64
24 | GCGACTGGGGCAAAGCAGGCTACCATAAGGTTGG | -0.319 | -0.696 | -0.699 | -0.682 | -0.971 | 0.527 | 0.941 | 0.966 | -0.413 | 0.272
25 | GCTCGGAGGACAAGATCAGAGCTTTGTCCGTAGA | -0.699 | -0.742 | -0.685 | -0.96 | -0.96 | -0.552 | -0.773 | -0.906 | -1.18 | -1.04
26 | CGTCAAAGTTCAACTACGGTAACGTAAAGCACGC | 6.73 | 6.61 | 4.35 | 4.24 | 2.11 | 5.17 | 4.85 | 5.54 | 2.32 | 4.26
27 | CCGACTAGGGCAAAGGTTACCATACTCAGTACGA | 2.31 | 2.04 | 0.518 | 2.49 | -0.304 | 6.31 | 11.2 | 8.96 | 9.02 | 9.62
28 | AGTCAAAATTCAGGACGAGGTAACGTAAAGCACG | 0.194 | -0.186 | 0.224 | -0.188 | -0.336 | 0.0316 | 0.944 | 0.294 | 0.281 | 0.217
29 | GCCGCTAGGTCAACTGATGGTCAGCTAAAGCTCG | 3.97 | 3.16 | 0.212 | 1.89 | -0.472 | 3.71 | 2.44 | 3.07 | 0.658 | 1.82
30 | TCGAGTACGTTACCAATGGGGCATTCAGCTTTCT | -0.0711 | -0.26 | -0.435 | 0.321 | -0.0116 | 0.16 | -0.0505 | 0.394 | 1.32 | 0.788
31 | TCGAGTAGGTCAGTCGGGGCATTCAGCCAACATA | 1.39 | 1.09 | -0.271 | 1.55 | -0.625 | 2.56 | 2.27 | 2.87 | 1.39 | 2.2
32 | ACTATTATTTGAGACGAGGGCAACCGATAGGTTG | 0.64 | 0.912 | 1.29 | 0.748 | 1.1 | 0.639 | 0.833 | 0.648 | 0.477 | 0.429
33 | AATCGGAGGACAAAGGTCAGAGCTACGCCAGTGA | 4.21 | 4.44 | 1.79 | 3.53 | 0.469 | 5.18 | 8.17 | 7.23 | 6.45 | 7.59
34 | TCTATTAGTTGATTAGGGTAACCGAAACAGCGGA | 0.555 | 0.884 | 0.302 | 1.09 | 0.799 | 1.01 | 0.052 | 1.86 | 3.73 | 2.87
35 | TCGAGTAGGTTAGTCGGGGCATTCTGCCAACATA | -0.351 | -0.585 | -0.552 | 0.145 | -0.607 | 0.377 | -0.424 | 0.587 | 0.946 | 0.676
36 | ATATGTAGGTTAAGGGTCAATCAGGTTGGTTCGC | 4.97 | 4.62 | 1.8 | 4.47 | 1.35 | 6.65 | 11.6 | 9.7 | 10.1 | 10.8
37 | CGAACTAGGTCATCCAGTACAGTGAATACATTGA | 4.18 | 2.86 | 0.599 | 2.59 | 0.209 | 4.82 | 7.93 | 6.36 | 4.02 | 5.81
38 | TCGAGTAGGGTAGGGGCATTCAGAATGGCGTCGA | 0.264 | 0.12 | 0.0875 | 1.16 | 1.6 | 0.956 | 0.642 | 1.82 | 1.02 | 1.4
